# Methyltransferases = Primary Screen for Target Class Profiling of Small Molecule Inhibitors of Methyltransferases; purified enzyme, MTase-Glo SAH luminescence; stronger effect = lower value; calls only at 40 µM; 25,000 tested, 3.9% active; call rule not given here
#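 Each enzyme was assayed with SAM and its substrate. SAH formation detected by MTase-Glo luminescence; single-point 40 uM screen[…].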
# Numbers without * were called inactive; i = inactive; + = active, no number. Only a selection was taken, and hits are over-represented in it overall. % is set by controls: 0 for no effect and ±100 for the full control effect.
SMILES,Methyltransferases
Fc1ccccc1Nc1ccnc(N2CC3CCC(C2)N3CC(F)(F)F)n1,i
CCC(C)N1C(=O)c2c(NC(C)=O)c3cc(F)ccc3n2CC1(C)C(=O)NC1CCCCC1 (stereo not drawn),i
CC1(C(=O)NC2CCCCCCC2)Cn2c(cc3sccc32)C(=O)N1Cc1ccccc1Cl (stereo not drawn),i
O=C1CN(Cc2ccc(-c3ccccc3)cc2)CCN1c1ccc(Cl)nn1,i
COc1ccc(OC)c(S(=O)(=O)N2CCCCC2c2noc(COCC3CC3)n2)c1 (stereo not drawn),i
CCC(C)NC(=O)c1ccc2c(=O)n(CCC(C)C)c3nn(Cc4ccccc4C)c(=O)n3c2c1 (stereo not drawn),i
CC1(C)CCC(CN2CCN(c3ccc(C(=O)NS(=O)(=O)c4ccc(NCC5CCOCC5)c([N+](=O)[O-])c4)c(Oc4cnc5[nH]ccc5c4)c3)CC2)=C(c2ccc(Cl)cc2)C1,+
COc1cccc(CNC(=O)c2ccc3c(=O)nc4c(-c5cccc(F)c5)n[nH]n4c3c2)c1,i
COc1cc2ncnc(Nc3ccc(O)cc3)c2cc1OC,i
CC(CCc1ccc(O)cc1)NCCc1ccc(O)c(O)c1 (stereo not drawn),i
CC1(COc2ccc3c(c2)ncn3-c2ccc3cccc(N4CCC(N)CC4)c3n2)COC1,+
O=C(Nc1ccc(F)cc1)N1Cc2c(sc3c2CCCC3)-n2cccc2C1c1cccc(F)c1 (stereo not drawn),i
COC(=O)c1cc2n(n1)CC(C)(C(=O)NC1CCCCC1)N(Cc1ccc(OC)cc1OC)C2=O (stereo not drawn),i
COc1ccccc1CN1C(=O)c2cc3sccc3n2CC1(C)C(=O)NC1CCCC1 (stereo not drawn),i
CCc1cc2c(cc3n2CC(C)(C(=O)NC2CCCCCC2)N(c2ccc(C)cc2C)C3=O)s1 (stereo not drawn),i
CC1CCC2(C(=O)OC3OC(CO)C(O)C(O)C3O)CCC3(C)C(=CCC4C5(C)CCC(O)C(C)(CO)C5CCC43C)C2C1(C)O (stereo not drawn),i
O=c1[nH]c2ccc(S(=O)(=O)Nc3ccc(N4CCOCC4)cc3)cc2[nH]1,i
CCCN1C(=O)c2c(C(=O)NCCC3=CCCCC3)ncn2CC1(C)C(=O)NCc1ccc(OC)cc1 (stereo not drawn),i
Cc1ccccc1CN1C(=O)c2ccc(-c3ccccc3)n2CC1(C)C(=O)NC1CCCCCC1 (stereo not drawn),i
Cc1cccc(N2CCN(C(=O)CCc3nnc4n(CC(C)C)c(=O)c5ccccc5n34)CC2)c1C,+
CC1(C(=O)NC2CCCCC2)Cn2c(ccc2-c2ccco2)C(=O)N1CCc1cccs1 (stereo not drawn),i
Cc1ccc(CNC(=O)C2(C)Cn3nc(C(=O)NCc4cccs4)cc3C(=O)N2C)cc1 (stereo not drawn),i
CC12CCC3c4ccc(O)cc4CCC3C1CCC2OC1OC(C(=O)O)C(O)C(O)C1O (stereo not drawn),i
O=C(Cn1nc2n(Cc3ccccc3)c(=O)c3ccccc3n2c1=O)NCc1ccccc1,i
CC(=O)c1ccc(O[C@@H]2O[C@H](CO[C@@H]3OC[C@@H](O)[C@H](O)[C@H]3O)[C@@H](O)[C@H](O)[C@H]2O)cc1,i
SMILES,Methyltransferases
CC(C)CCN1C(=O)c2nc3ccccc3n2CC1(C)C(=O)NC1CCCC(C)C1C (stereo not drawn),i
CC(C)Cn1c(=O)c2ccccc2n2c(=O)n(CC(=O)NCc3ccccc3)nc12,i
COc1cccc(CN2C(=O)c3cc4sccc4n3CC2(C)C(=O)NC2CCC(C)CC2)c1 (stereo not drawn),i
Cn1cc(CN2CCOc3cc([S+](=O)([O-])Nc4ccccc4)ccc3C2)cn1,i
COc1cc(C2Oc3c(OC)cc(CCCO[C@@H]4O[C@H](CO)[C@@H](O)[C@H](O)[C@H]4O)cc3C2CO)ccc1O (stereo partly drawn),+
O=C1CN(Cc2ccccc2Cl)S(=O)(=O)c2ccccc2N1Cc1ccc(F)cc1,i
O=C(CCn1ccc2cc(S(=O)(=O)N3CCCC3)ccc21)NCc1cccnc1,i
O=C(CSc1nnc2n(Cc3ccccc3)c(=O)c3ccccc3n12)Nc1cc(F)ccc1F,i
COc1ccc(N2CCN(C(CNS(=O)(=O)c3ccc(OC)cc3)c3ccco3)CC2)cc1 (stereo not drawn),i
CCCn1c(=O)c2ccc(C(=O)NC(C)CC)cc2n2c(SCC(=O)Nc3ccc(C)cc3)nnc12 (stereo not drawn),i
CC(C)CCn1c(=O)c2ccccc2n2c(=O)n(CC(=O)Nc3ccc4c(c3)OCCO4)nc12,i
C#Cc1cccc(Nc2ncnc3cc(OC)c(OCCCCCCC(=O)NO)cc23)c1,+
C=C[C@H]1[C@H](O[C@@H]2O[C@H](CO)[C@@H](O)[C@H](OC(=O)/C=C/c3ccc(O)c(OC)c3)[C@H]2O)OC=C2C(=O)OCC[C@]21O,+
COc1ccc(OC)c2c1cc1n2CC(C)(C(=O)NC2CCCC(C)C2C)N(Cc2ccco2)C1=O (stereo not drawn),i
COc1ccc(OC)c(S(=O)(=O)N2CCC(n3c(C)cnc3-c3ccncc3)CC2)c1,i
O=C(CCc1nnc2n(Cc3ccc(F)cc3)c(=O)c3ccccc3n12)NCCN1CCOCC1,i
CC(C)Cn1c(=O)c2ccccc2n2c(=O)n(Cc3ccc(F)cc3Cl)nc12,i
C/C=C/c1ccc2c(c1)[C@@H](C)[C@H](c1ccc(O)cc1)O2,+
CCOC(=O)c1cccc(Nc2cc(C)nc3ccc(C)cc23)c1,+
C[C@@H](Oc1cc(-n2cnc3ccc(OC4CCN(C)CC4)cc32)sc1C(N)=O)c1ccccc1C(F)(F)F,+
COc1c(Nc2ncc(Cl)c(N[C@H]3[C@@H](C(N)=O)[C@@H]4C=C[C@H]3C4)n2)ccc2c1CC[C@@H](N1CCOCC1)CC2,i
CC1(C(=O)NC2CCCCCC2)Cn2c(ccc2-c2ccco2)C(=O)N1C1CCCCCC1 (stereo not drawn),i
CCOC(=O)c1cc2n(n1)CC(C)(C(=O)NCc1ccc(C)cc1)N(c1ccc(OCC)cc1)C2=O (stereo not drawn),i

# Screening results (PubChem BioAssay)
